# Data published in paper PMC8384837, “Expanding the binding specificity for RNA recognition by a PUF domain”.
# Target: PUM1 PUF domain R3-GWG (Homo sapiens, UniProt Q14671 828-1176, C935G;R936W;Q939G)
# Assay: yeast three-hybrid, YBZ-1, SC-Leu-His + 0.5 mM 3-AT, 4 days
# Conditions: tags: N-Gal4 AD-HA kept; label: inside an RPR1-promoter hybrid RNA with tandem MS2 sites; ssRNA
# Outline: (§1)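 The interaction score is the log change in how often each variant appears, from input to selection. Frequencies came from PCR-amplified, Illumina-sequenced repeat regions of Pumilio-1 PUF domain libraries grown in strain YBZ-1 (LexA–MS2 coat fusion, HIS3 reporter) alongside matching RNA elements. Input plates were SC-Leu and selection plates were SC-Leu-His + 0.5 mM 3-AT, each for four days, and the log2 calculation used a pseudocount of 1 where a variant was absent.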
# Sequence of PUM1 PUF domain R3-GWG (Q14671 828-1176 C935G/R936W/Q939G): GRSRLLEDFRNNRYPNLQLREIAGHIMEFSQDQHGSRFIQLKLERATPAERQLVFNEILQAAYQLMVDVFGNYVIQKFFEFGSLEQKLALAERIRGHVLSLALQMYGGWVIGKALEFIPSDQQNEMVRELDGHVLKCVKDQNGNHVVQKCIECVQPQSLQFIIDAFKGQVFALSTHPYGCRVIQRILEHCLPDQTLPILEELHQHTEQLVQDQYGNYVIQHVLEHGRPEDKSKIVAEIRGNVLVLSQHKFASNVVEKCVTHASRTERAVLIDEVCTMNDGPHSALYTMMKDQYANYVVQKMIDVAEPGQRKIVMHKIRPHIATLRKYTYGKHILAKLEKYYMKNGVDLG
row,Sequence,binding signal
1,GGCUAGAACUAGUGGAUCCCCCGGCGCCCGGCGGCUCGAGCCCGGGUAAGUGUAAUUAGUCUGCAUGCCGCCGGGCGCCAUGCCUGCAGGUCGACUCUAGAAAACAUG,1.55 log2 enrichment (interaction score)
2,GGCUAGAACUAGUGGAUCCCCCGGCGCCCGGCGGCUCGAGCCCGGGUAAGUGUAAGUAGUCUGCAUGCCGCCGGGCGCCAUGCCUGCAGGUCGACUCUAGAAAACAUG,3.17 log2 enrichment (interaction score)
3,GGCUAGAACUAGUGGAUCCCCCGGCGCCCGGCGGCUCGAGCCCGGGUAAGUGUAAAUAGUCUGCAUGCCGCCGGGCGCCAUGCCUGCAGGUCGACUCUAGAAAACAUG,4.07 log2 enrichment (interaction score)

# Target: PUM1 PUF domain R5-RFR (Homo sapiens, UniProt Q14671 828-1176, C1007R;R1008F;Q1011R)
# Assay: as above
# Conditions: tags: N-Gal4 AD-HA kept; label: inside an RPR1-promoter hybrid RNA with tandem MS2 sites; ssRNA
# Outline: as §1
# Sequence of PUM1 PUF domain R5-RFR (Q14671 828-1176 C1007R/R1008F/Q1011R): as the sequence (Q14671 828-1176 C935G/R936W/Q939G) above, with G108C, W109R, G112Q, C180R, R181F, Q184R counted along it
row,Sequence,binding signal
1,GGCUAGAACUAGUGGAUCCCCCGGCGCCCGGCGGCUCGAGCCCGGGUAAGUGUUAAUAGUCUGCAUGCCGCCGGGCGCCAUGCCUGCAGGUCGACUCUAGAAAACAUG,3.92 log2 enrichment (interaction score)
2,GGCUAGAACUAGUGGAUCCCCCGGCGCCCGGCGGCUCGAGCCCGGGUAAGUGUGAAUAGUCUGCAUGCCGCCGGGCGCCAUGCCUGCAGGUCGACUCUAGAAAACAUG,2.74 log2 enrichment (interaction score)
3,GGCUAGAACUAGUGGAUCCCCCGGCGCCCGGCGGCUCGAGCCCGGGUAAGUGUCAAUAGUCUGCAUGCCGCCGGGCGCCAUGCCUGCAGGUCGACUCUAGAAAACAUG,5.35 log2 enrichment (interaction score)
4,GGCUAGAACUAGUGGAUCCCCCGGCGCCCGGCGGCUCGAGCCCGGGUAAGUGUAAAUAGUCUGCAUGCCGCCGGGCGCCAUGCCUGCAGGUCGACUCUAGAAAACAUG,2.72 log2 enrichment (interaction score)

# Target: PUM1 PUF domain R1-YYR (Homo sapiens, UniProt Q14671 828-1176, S863Y;R864Y;Q867R)
# Assay: as above
# Conditions: tags: N-Gal4 AD-HA kept; label: inside an RPR1-promoter hybrid RNA with tandem MS2 sites; ssRNA
# Outline: as §1
# Sequence of PUM1 PUF domain R1-YYR (Q14671 828-1176 S863Y/R864Y/Q867R): as the sequence (Q14671 828-1176 C935G/R936W/Q939G) above, with S36Y, R37Y, Q40R, G108C, W109R, G112Q counted along it
row,Sequence,binding signal
1,GGCUAGAACUAGUGGAUCCCCCGGCGCCCGGCGGCUCGAGCCCGGGUAAGUGUAAAUCGUCUGCAUGCCGCCGGGCGCCAUGCCUGCAGGUCGACUCUAGAAAACAUG,2.79 log2 enrichment (interaction score)
2,GGCUAGAACUAGUGGAUCCCCCGGCGCCCGGCGGCUCGAGCCCGGGUAAGUGUAAAUUGUCUGCAUGCCGCCGGGCGCCAUGCCUGCAGGUCGACUCUAGAAAACAUG,7.65 log2 enrichment (interaction score)
3,GGCUAGAACUAGUGGAUCCCCCGGCGCCCGGCGGCUCGAGCCCGGGUAAGUGUAAAUAGUCUGCAUGCCGCCGGGCGCCAUGCCUGCAGGUCGACUCUAGAAAACAUG,3.43 log2 enrichment (interaction score)
